From PubChem BioAssay (Tox21)
Values joined by “and” are separate entries in the source; they are usually repeats but may differ in a detail not shown here. Equal values may be shown once. Records with an inconclusive call do not appear. More than one record can exist for a structure, and the calls need not agree. Active and inactive are the calls of the source. Unless noted, calls come from the whole dose curve; as a rule, active = well fitted curve in the direction sought with a large enough effect in the repeat runs; inconclusive = weak or mixed curves; inactive = no such curve, though single readings can be large; an effect the other way counts as inactive or inconclusive.

Legend:
[1] = target: Aryl hydrocarbon receptor (Homo sapiens) (UniProt P35869); test: qHTS assay to identify small molecule that activate the aryl hydrocarbon receptor (AhR) signaling pathway (AID 743085); note: nearly all actives have a fitted effect of over 15% in size; note: potency is the fitted concentration of half-maximal effect;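 for activation: HG2L7.5c1 human HepG2 liver cells with stably integrated DRE-driven firefly reporter; series mostly up to about 70 µM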
Sequence of Aryl hydrocarbon receptor (Homo sapiens) (P35869 whole entry, looked up): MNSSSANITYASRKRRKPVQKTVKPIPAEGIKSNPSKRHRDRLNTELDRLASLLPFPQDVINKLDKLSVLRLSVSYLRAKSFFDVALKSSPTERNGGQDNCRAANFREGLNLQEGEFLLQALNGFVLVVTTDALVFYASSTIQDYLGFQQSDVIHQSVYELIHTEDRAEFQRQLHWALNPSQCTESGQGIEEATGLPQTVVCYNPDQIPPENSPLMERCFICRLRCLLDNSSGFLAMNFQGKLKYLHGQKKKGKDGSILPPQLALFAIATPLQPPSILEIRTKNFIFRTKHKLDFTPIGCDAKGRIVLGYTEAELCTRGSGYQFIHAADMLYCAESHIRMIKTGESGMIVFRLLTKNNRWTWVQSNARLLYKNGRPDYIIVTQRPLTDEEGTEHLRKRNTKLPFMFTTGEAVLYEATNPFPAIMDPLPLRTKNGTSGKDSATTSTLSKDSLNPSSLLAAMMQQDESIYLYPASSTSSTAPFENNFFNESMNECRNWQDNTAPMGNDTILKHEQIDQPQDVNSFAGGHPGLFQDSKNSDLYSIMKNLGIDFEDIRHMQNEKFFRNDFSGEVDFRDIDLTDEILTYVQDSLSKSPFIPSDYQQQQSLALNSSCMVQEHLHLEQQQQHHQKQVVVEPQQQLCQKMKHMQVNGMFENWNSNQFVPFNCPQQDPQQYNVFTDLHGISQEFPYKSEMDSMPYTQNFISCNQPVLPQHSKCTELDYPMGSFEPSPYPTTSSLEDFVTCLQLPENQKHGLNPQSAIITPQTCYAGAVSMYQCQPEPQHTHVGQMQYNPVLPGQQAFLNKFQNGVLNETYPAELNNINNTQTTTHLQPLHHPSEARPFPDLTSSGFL
Method in brief: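 Luminescence read-out: ONE-Glo reagent, 30 min at room temperature, in HG2L7.5c1 HepG2 reporter cells treated 24 h at 37C. Viability was measured beforehand by CellTiter-Fluor fluorescence after 30 min at 37C.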

[2] = qHTS assay to identify small molecule that activate the aryl hydrocarbon receptor (AhR) signaling pathway - cell viability counter screen (AID 743086); note: nearly all actives have a fitted effect of over 45% in size; note: potency is the fitted concentration of half-maximal effect;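 for viability change, negative = cytotoxic: HepG2 liver cells carrying the AhR DRE luciferase reporter; series mostly up to about 70 µM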
Method in brief: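 HepG2-AhR-luc (HG2L7.5c1) cells, 4000/well, were preincubated 5 h at 37C, exposed to compound in qHTS format for 24 hr at 37C, then given CellTiter-Fluor for 30 min; viability was read as fluorescence in the reporter wells.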

[3] = target: Peroxisome proliferator-activated receptor gamma (Homo sapiens) (UniProt P37231); test: qHTS assay to identify small molecule agonists of the peroxisome proliferator-activated receptor gamma (PPARg) signaling pathway (AID 743094; active = well fitted activation curve with a large enough effect in the signal ratio in the repeat runs, not every such curve was filed as active; the % refers to the signal ratio; note: potency is the fitted concentration of half-maximal effect)
Sequence of Peroxisome proliferator-activated receptor gamma (Homo sapiens) (P37231 whole entry, looked up): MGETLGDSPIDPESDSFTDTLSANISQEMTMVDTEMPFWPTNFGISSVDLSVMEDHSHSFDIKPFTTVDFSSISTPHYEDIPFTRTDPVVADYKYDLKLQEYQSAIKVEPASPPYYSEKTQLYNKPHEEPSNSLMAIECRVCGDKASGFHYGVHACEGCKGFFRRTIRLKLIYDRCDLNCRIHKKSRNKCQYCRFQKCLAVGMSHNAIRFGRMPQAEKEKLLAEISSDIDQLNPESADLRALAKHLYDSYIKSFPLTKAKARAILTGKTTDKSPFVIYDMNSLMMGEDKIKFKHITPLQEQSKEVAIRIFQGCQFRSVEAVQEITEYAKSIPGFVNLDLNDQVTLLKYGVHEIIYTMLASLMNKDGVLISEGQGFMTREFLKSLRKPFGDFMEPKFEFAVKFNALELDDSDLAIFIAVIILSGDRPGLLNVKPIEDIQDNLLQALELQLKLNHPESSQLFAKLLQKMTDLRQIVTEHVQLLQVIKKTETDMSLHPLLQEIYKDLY
Method in brief: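 Beta-lactamase FRET fluorescence was the read-out after a 1 h room-temperature substrate step, following 17 h compound treatment at 37C of HEK293H cells expressing a UAS-driven bla reporter responsive to PPARg.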

[4] = target: Peroxisome proliferator-activated receptor gamma (Homo sapiens) (UniProt P37231); test: qHTS assay to identify small molecule antagonists of the peroxisome proliferator-activated receptor gamma (PPARg) signaling pathway (AID 743191; calls by dose curve; note: nearly all actives have a fitted effect of over 30% in size; note: potency is the fitted concentration of half-maximal effect; for ratio activity, negative = inhibition: series mostly up to about 63 µM)
Method in brief: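 GeneBLAzer PPARg UAS-bla HEK293H cells carrying a UAS-driven beta-lactamase reporter were plated at 3000 cells/well, preincubated 5 h at 37C, then given compound for 17 h at 37C; LiveBLAzer B/G FRET substrate was read after 1 h at room temperature.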

[5] = qHTS assay to identify small molecule antagonists of the peroxisome proliferator-activated receptor gamma (PPARg) signaling pathway - cell viability counter screen (AID 743194); note: nearly all actives have a fitted effect of over 55% in size; note: potency is the fitted concentration of half-maximal effect
Method in brief: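 PPARg-UAS-bla HEK293H cells were plated, rested 5 h at 37 C, then treated with compounds plus rosiglitazone (50 nM final) for 17 h at 37 C; viability was then read by CellTiter-Glo luminescence after 30 min at room temperature.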

[6] = qHTS assay for small molecule agonists of the antioxidant response element (ARE) signaling pathway (AID 743202; active = well fitted activation curve with a large enough effect in the signal ratio in the repeat runs, not every such curve was filed as active; the % refers to the signal ratio; note: potency is the fitted concentration of half-maximal effect)
Method in brief: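 Read-out: LiveBLAzer B/G FRET substrate fluorescence after 2 h at room temperature, following 16 h compound treatment at 37 C of HepG2 cells carrying an ARE-driven beta-lactamase reporter.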

[7] = qHTS assay for small molecule agonists of the antioxidant response element (ARE) signaling pathway - cell viability counter screen (AID 743203; calls by dose curve; note: nearly all actives have a fitted effect of over 55% in size; note: potency is the fitted concentration of half-maximal effect)
Method in brief: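 HepG2 cells carrying ARE-driven beta-lactamase; 2,000 cells/well; 5 hrs plating; compound pinned from DMSO; 16 hrs 37C/5% CO2; CellTiter-Glo added; 30 min RT; luminescence.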

[8] = qHTS assay for small molecule activators of the heat shock response signaling pathway - cell viability counter screen (AID 743209); note: nearly all actives have a fitted effect of over 50% in size; note: potency is the fitted concentration of half-maximal effect
Method in brief: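 Luminescence from CellTiter-Glo, added after the beta-lactamase FRET read, gave the viability signal. Cells were HSE-bla HeLa treated with DMSO-dissolved compounds for 5 h at 37 C following overnight plating.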

[9] = qHTS assay for small molecule activators of the heat shock response signaling pathway (AID 743210; active = well fitted activation curve with a large enough effect in the signal ratio in the repeat runs, with a control signal flat, not every such curve was filed as active; the % refers to the signal ratio; note: series mostly up to about 63 µM)
Method in brief: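 HSE-bla HeLa cells (beta-lactamase reporter under heat shock response elements) were exposed to compounds for 5 h at 37 C, then loaded with LiveBLAzer B/G FRET substrate for 2.5 h at room temperature before fluorescence reading.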

[10] = qHTS assay to identify small molecule agonists of the peroxisome proliferator-activated receptor delta (PPARd) signaling pathway - cell viability counter screen (AID 743211); note: nearly all actives have a fitted effect of over 55% in size; note: potency is the fitted concentration of half-maximal effect
Method in brief: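 Read-out: CellTiter-Glo luminescence, 30 min RT, measured in the same wells as the beta-lactamase reporter. Cells: GeneBLAzer PPAR delta UAS-bla HEK293H, 3000 cells/well, compound exposure 17 h at 37C.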
% is set by controls: 0 for no effect and ±100 for the full control effect.

Nc1ncnc2c1ncn2[C@@H]1O[C@H](COP(=O)(O)O)[C@@H](O)[C@H]1O
inactive: Potency [1] | Potency [2] | Potency [3] | Potency [4] | Potency [5] | Potency [6] | Potency [7] | Potency [8] | Potency [9]

C(=C/c1ccccc1)/c1ccccc1
inactive: Potency [1] | Potency [2] | Potency [3] | Potency [4] | Potency [5] | Potency [7] | Potency [9] | Potency [10]

COC(=O)CC(C)CCC=C(C)C (stereo not given)
inactive: Potency [1] | Potency [2] | Potency [3] | Potency [4] | Potency [5] | Potency [7] | Potency [10]

CCN1CCN(c2cc(-c3ccc(F)cc3)c3c(n2)CCCCCC3)CC1
inactive: Potency [1] | Potency [2] | Potency [3] | Potency [4] | Potency [5] | Potency [7] | Potency [8]

CC1CCCNC1 (stereo not given)
inactive: Potency [1] | Potency [2] | Potency [3] | Potency [4] | Potency [5] | Potency [6] | Potency [7]

Cc1occc1SSc1ccoc1C
inactive: Potency [1] | Potency [2] | Potency [3] | Potency [4] | Potency [5] | Potency [7]

CCCCCCCC/C=C/CCCOC(C)=O
inactive: Potency [1] | Potency [2] | Potency [3] | Potency [4] | Potency [5] | Potency [7] | Potency [10]

C1CC(COCC2CO2)CCC1COCC1CO1 (stereo not given)
active: Potency [6] 54.5 µM
inactive: Potency [1] | Potency [2] | Potency [3] | Potency [4] | Potency [5] | Potency [7] | Potency [9]

c1ccc(Sc2ccccc2)cc1
inactive: Potency [1] | Potency [2] | Potency [3] | Potency [4] | Potency [5] | Potency [6] | Potency [7]

Cc1cn[nH]c1
inactive: Potency [1] | Potency [2] | Potency [3] | Potency [4] | Potency [5] | Potency [6] | Potency [7] | Potency [8] | Potency [9] | Potency [10]

N[C@@H](CSSC[C@H](N)C(=O)O)C(=O)O
inactive: Potency [1] | Potency [2] | Potency [3] | ratio activity, negative = inhibition [4] 3.31% [at 0.55 µM] | activity change, negative = cytotoxicity [5] 9.18% [at 0.55 µM] | activation [6] 9.27% [at 0.756 µM] | viability change, negative = cytotoxic [7] -0.389% [at 0.756 µM]

Clc1ccc(C(c2ccccc2Cl)C(Cl)Cl)cc1 (stereo not given)
inactive: Potency [1] | Potency [2] | Potency [3] | Potency [4] | Potency [7] | Potency [8]
active: Potency [5] 54.9 µM

CCN(CC)CCOC(=O)C1(C2CCCCC2)CCCCC1
inactive: Potency [1] | Potency [2] | Potency [3] | Potency [4] | Potency [5] | Potency [6] | Potency [7] | Potency [8] | Potency [9]

CCOC(=O)[C@@](C)(N)Cc1ccc(O)c(O)c1
inactive: Potency [1] | Potency [2] | Potency [3] | Potency [4] | Potency [5] | Potency [7] | Potency [8]

O=Cc1ccc(F)cc1
inactive: Potency [1] | Potency [2] | Potency [3] | Potency [4] | Potency [5] | Potency [7] | Potency [8] | Potency [9] | Potency [10]

COC(=O)CC#N
inactive: Potency [1] | Potency [2] | Potency [3] | Potency [4] | Potency [5] | Potency [6] | Potency [7] | Potency [8] | Potency [10]

CCCCNc1c(C(=O)OCC)c(C)nc2c1cnn2CC
active: Potency [1] 4.73 µM
inactive: Potency [2] | Potency [3] | Potency [4] | Potency [5] | Potency [7] | Potency [8]

Cc1ccc2ccc3cccc4ccc1c2c34
inactive: Potency [1] | Potency [2] | Potency [3] | Potency [4] | Potency [5] | Potency [6] | Potency [7] | Potency [8]

CCN(CC)c1ccc(N)cc1
inactive: Potency [3] | Potency [4] | Potency [5]
active: Potency [1] 25 µM | Potency [2] 56 µM | Potency [6] 12.5 µM | Potency [10] 44.8 µM

NCCCCCCNCCCCCCN
inactive: Potency [1] | Potency [2] | Potency [3] | Potency [4] | Potency [5] | Potency [7] | Potency [8] | Potency [10]

Cc1c(C(=O)O)cccc1[N+](=O)[O-]
inactive: Potency [1] | Potency [2] | Potency [3] | Potency [4] | Potency [5] | Potency [6] | Potency [7] | Potency [8] | Potency [10]

O=C(O)CCCCCCC(=O)O
inactive: Potency [1] | Potency [2] | Potency [3] | Potency [4] | Potency [5] | Potency [6] | Potency [7] | Potency [8] | Potency [9]

C/C=C/C=N/NC(=O)c1ccncc1
active: Potency [1] 9.44 µM | Potency [6] 6.68 µM | Potency [8] 18.8 µM
inactive: Potency [2] | Potency [3] | Potency [4] | Potency [5] | Potency [7]

C=C(C)C(=O)OCCC[Si](Cl)(Cl)Cl
inactive: Potency [1] | Potency [2] | Potency [3] | Potency [4] | Potency [5] | Potency [6] | Potency [7] | Potency [8] | Potency [10]

CC(=O)Oc1ccc(C2(c3ccc(OC(C)=O)cc3)C(=O)Nc3ccccc32)cc1
inactive: Potency [1] | Potency [2] | Potency [3] | Potency [4] | Potency [5] | Potency [7] | Potency [10]

CC(C)=C1CC[C@@H](C)CC1=O
inactive: Potency [1] | Potency [2] | Potency [3] | Potency [4] | Potency [5] | Potency [6] | Potency [7] | Potency [8]

CC(O)C#CC(C)O (stereo not given)
inactive: Potency [1] | Potency [2]
active: Potency [3] 54.4 µM

CN(Cc1cc(Br)cc(Br)c1N)C1CCCCC1
inactive: Potency [1] | Potency [2] | Potency [3] | Potency [4] | Potency [5] | Potency [7]

c1ccc(Nc2cccc3ccccc23)cc1
inactive: Potency [2] | Potency [3] | Potency [5] | Potency [6] | Potency [7]
49.6 µM (active) and inactive: Potency [4]
active: Potency [1] 49.2 µM and 54.5 µM

O=Nc1ccc(NO)cc1
inactive: Potency [2] | Potency [3] | Potency [4] | Potency [5] | Potency [7] | Potency [8] | Potency [9] | Potency [10]
active: Potency [1] 31.9 µM | Potency [6] 6.36 µM

O=C(O)CC(=O)O
inactive: Potency [1] | Potency [2] | Potency [3] | Potency [4] | Potency [5] | Potency [7] | Potency [8] | Potency [9] | Potency [10]

NC(=O)c1ccccc1N
inactive: Potency [1] | Potency [2] | Potency [3] | Potency [4] | Potency [5] | Potency [6] | Potency [7] | Potency [8] | Potency [9] | Potency [10]

CCC(=O)OCCc1ccccc1
inactive: Potency [1] | Potency [2] | Potency [3] | Potency [4] | Potency [5] | Potency [7]

Cc1cccc(Br)c1
inactive: Potency [1] | Potency [2] | Potency [3] | Potency [4] | Potency [5] | Potency [6] | Potency [7] | Potency [8] | Potency [10]

O=C1OC(OC(=O)c2cccnc2Nc2cccc(C(F)(F)F)c2)c2ccccc21 (stereo not given)
inactive: Potency [1] | Potency [2] | Potency [3] | Potency [5] | Potency [7] | Potency [10]
active: Potency [4] 11.9 µM

CCCCCCCOC(=O)c1ccc(O)cc1
active: Potency [4] 43.6 µM
inactive: Potency [1] | Potency [2] | Potency [3] | Potency [5] | Potency [6] | Potency [7]

S=C(SSSSSSC(=S)N1CCCCC1)N1CCCCC1
inactive: Potency [1] | Potency [3] | Potency [4] | Potency [5] | Potency [7]
active: Potency [2] 2.39 µM | Potency [8] 0.0763 µM | Potency [10] 0.108 µM

CSc1c(Cl)c(Cl)c(Cl)c(Cl)c1Cl
inactive: Potency [1] | Potency [2] | Potency [3]
active: Potency [10] 54.6 µM

SCCCCCCCCS
inactive: Potency [1] | Potency [2] | Potency [3] | Potency [5] | Potency [10]
active: Potency [7] 43.3 µM

[O]=[Zr]
inactive: Potency [1] | Potency [2] | Potency [3] | Potency [5] | Potency [7] | Potency [10]

CCc1ccc(O)c(C(C)(C)C)c1
inactive: Potency [1] | Potency [2] | Potency [3] | Potency [8]

COc1ccccc1OCCNCC(O)COc1cccc2[nH]c3ccccc3c12 (stereo not given)
inactive: Potency [2] | Potency [3] | Potency [9]
active: Potency [1] 21.1 µM | Potency [10] 23.7 µM

CCCCN(CCCC)CCC(O)c1cc2c(Cl)cc(Cl)cc2c2cc(C(F)(F)F)ccc12 (stereo not given)
active: Potency [10] 33.5 µM
inactive: Potency [1] | Potency [2] | Potency [3] | Potency [7] | Potency [8]

CC(C)c1ccc(O)c(C(C)C)c1
inactive: Potency [1] | Potency [2] | Potency [3] | Potency [5] | Potency [8]

CCCCCCCC/C=C\CCCCCCCC(=O)OCCOC(=O)CCCCCCC/C=C\CCCCCCCC
inactive: Potency [1] | Potency [2] | Potency [3] | Potency [5] | Potency [6] | Potency [7] | Potency [8] | Potency [10]

COC(=O)NCCC[Si](OC)(OC)OC
inactive: Potency [1] | Potency [2] | Potency [3] | Potency [5] | Potency [7]

S=P(N1CC1)(N1CC1)N1CC1
inactive: Potency [1] | Potency [2] | Potency [3] | Potency [10]

CC1=C(/C=C/C(C)=C/C=C/C(C)=C/C(=O)Nc2ccc(O)cc2)C(C)(C)CCC1
active: Potency [2] 28 µM | Potency [4] 71 µM | Potency [7] 44.4 µM | Potency [10] 3.56 µM and 4.73 µM
inactive: Potency [1] | Potency [5]
